Inconclusive results are not listed. Active and inactive are the calls of the source. Calls follow the shape of the dose curve; as a rule, active = well fitted inhibition curve with a large enough effect; inconclusive = small, poorly fitted or top-dose-only effect; inactive = flat fitted curve, though single readings scatter.
Assay: qHTS for Inhibitors of Plasmodium falciparum (DD2) proliferation (AID 504314);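 also: parasite DNA measured by SYBR Green fluorescence after red cell lysis; plate controls were DMSO vehicle for no effect and artemisinin wells for full effect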
Conditions: P. falciparum Dd2 in erythrocytes, SYBR Green growth, 72 h; series mostly up to 6.11 µM
In short: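 Fluorescence read-out (ex 485/em 535 nm) of SYBR Green-stained parasite DNA quantifies intraerythrocytic growth. Cultures at 0.3% parasitemia and 2.5% hematocrit were treated for 72 h; data normalized to DMSO and 0.29 uM artemisinin wells.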

Potency, inactive:
CC(CCC(=O)OC[C@H]1O[C@H](C#Cc2ccccc2)C=C[C@H]1Oc1ccc(C)cc1)=NO[C@H](C)c1cn([C@H](CO)Cc2ccccc2)nn1
COc1ccc2c(c1)[C@H](C=Cc1ccccc1)[C@@H]([C@H](O)CO)O2
C[C@H]1[C@@H](C(=O)N2CCCC2)CC(=O)C(=NOCc2ccccc2)C[C@H]1c1ccccc1
COC(=O)C1=C(C(=O)OC)[C@@H]2N(C)c3ccccc3[C@@]23CCC(=O)N(Cc2cc(OC)c(OC)c(OC)c2)C3=N1
C=CCN1C(=O)CC[C@@]23C1=NC(C(=O)OC)=C(C(=O)OC)[C@@H]2N(CC#CC)c1ccccc13
C=CCC(Nc1ccc(OC)cc1)(C(=O)OCC)c1ccccc1 (configuration not stated)
COc1ccc(O[C@H]2C=C[C@@H](c3ccccc3)O[C@H]2CON=C[C@@H](C)[C@H](OCc2ccccc2)C(C)C)cc1
CC(C)OC(=O)[C@H](C)NC(=O)N1CCc2nc(-c3ccccc3)c3c(c2C1)CO[C@@H](C)C3
N#Cc1ccc2c(c1)C[C@]1(c3ccsc3)Oc3c(c(=O)oc4ccccc34)[C@H]2O1
COc1ccc(OC[C@H]2CN3[C@H](c4ccc(Br)cc4)[C@H](C)CC[C@H]3C(=O)O2)cc1
C=CCOC(=O)N[C@H](c1ccc(-c2ccccc2)cc1)[C@H](C)C=CCC(=O)OC

activity, negative = inhibition, inactive:
CC1(OC(=O)CCc2ccccc2)C(=O)C=C2C=C(c3ccc(C#N)cc3)N(CC3CC3)C=C2C1=O (configuration not stated) -3.92% [at 1.12 µM]

— PubChem BioAssay (NCATS)
